# Assay results reported in PubChem BioAssay (EPA / NIEHS).
# Activity calls are given as the source filed them. How the source made its calls: active means hit-call score of the fitted dose curve at least 0.9, where 1 is the maximum; inactive means score below 0.9.
# Read-out: Transforming growth factor beta 1 (TGFb1), TGFB1 (gene 7040)
# Assay: BSK_BE3C_TGFb1: BioMAP Diversity Plus: BE3C Assay for Transforming growth factor beta 1 (TGFb1) Biomarker Activity (AID 2283036;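 on outcome: TGF-b1 protein level measured by ELISA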)
# Conditions: primary human bronchial epithelial cells; actives raise or lower the signal
# How it was run: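 Read-out: ELISA for TGF-b1 in primary human bronchial epithelial cultures, 24 h post-dose. Bidirectional curve fitting vs DMSO control; gain or loss of signal both scored.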
SMILES,outcome,AC50
CCCCC(CC)COC(=O)CCCCC(=O)OCC(CC)CCCC (stereo unspecified),inactive,–
Nc1cccc2c(N)cccc12,inactive,–
CCCCC(CC)COC(=O)CCCCC(=O)OCc1ccccc1 (stereo unspecified),inactive,–
Oc1cc2ccccc2c2ccccc12,–,13.9 µM (active)
CC(O)CO (stereo unspecified),inactive,–
CN1CCN(c2ccccc2/C=C2\SCCN(c3ccc(Cl)c(Cl)c3)C2=O)CC1,–,29.3 µM (active)
O=c1c(-c2ccc(O)cc2)coc2cc(O)ccc12,inactive,–
Cc1oc(-c2ccccc2)nc1CCOc1ccc(C[C@H](Nc2ccccc2C(=O)c2ccccc2)C(=O)O)cc1,–,5.06 µM (active)
CCC(=C(c1ccc(O)cc1)c1ccc(OCCN(C)C)cc1)c1ccccc1,–,9.79 µM (active)
c1ccc2cc3c(ccc4ccccc43)cc2c1,inactive,–
O=[N+]([O-])c1ccc(O)cc1,inactive,–
O=C(O)c1ccccc1C(c1ccc(O)cc1)c1ccc(O)cc1,inactive,–
CCCCCCCCCCCCc1ccccc1S(=O)(=O)O,–,8.96 µM (active)
NC(=O)N1C(=O)C(C(=O)c2cc(Cl)cs2)c2cc(F)c(Cl)cc21 (stereo unspecified),–,2.88 µM (active)
CC1=C(/C=C/C(C)=C/C=C/C(C)=C/C(=O)O)C(C)(C)CCC1,inactive,–
CC[C@H](c1ccc(O)cc1)[C@@H](CC)c1ccc(O)cc1,–,27.9 µM (active)
CC(C)(C)CC(C)(C)c1ccc(O)c(-n2nc3ccccc3n2)c1,inactive,–

SMILES,outcome,AC50
CCCCCCCCOC(=O)CCCCCCCCC(=O)OCCCCCCCC,inactive,–
CCc1nn(C2CCCCC2)c2cc(C3(C#N)CCC(C(=O)O)CC3)ccc12 (stereo unspecified),inactive,–
CN1CCC[C@H]1c1cccnc1,inactive,–
CCCCCCCCCCCCN1CCCC1=O,–,20 µM (active)
C#C[C@]1(O)CC[C@H]2[C@@H]3CCC4=CC(=O)CC[C@@H]4[C@H]3CC[C@@]21C,inactive,–
CC#C[C@]1(O)CC[C@H]2[C@@H]3CCC4=CC(=O)CCC4=C3[C@@H](c3ccc(N(C)C)cc3)C[C@@]21C,inactive,–
COc1ccc([N+](=O)[O-])cc1N,inactive,–
CC(=O)NC1(c2cccc(F)c2)CCN(CC[C@@]2(c3ccc(Cl)c(Cl)c3)CN(c3ccccc3)C(=O)CO2)CC1,inactive,–
OC1CCC(C2CCCCC2)CC1 (stereo unspecified),inactive,–
CC(C)(C)c1ccc(O)c(C(C)(C)C)c1,–,27.8 µM (active)
CC[C@H](C)[C@@H](C(=O)O)n1sc2ccccc2c1=O,inactive,–
OC1CCCCC1,inactive,–
O=C(O)Cc1cc(I)c(Oc2cc(I)c(O)c(I)c2)c(I)c1,–,8.3 µM (active)
c1ccc2c(c1)Cc1ccccc1-2,inactive,–
C=C(C)C(=O)OCCC(F)(F)C(F)(F)C(F)(F)C(F)(F)C(F)(F)C(F)(F)F,inactive,–
CCCOc1sc(C(=O)N2CCC(c3cc(CN)ccc3F)CC2)c(C)c1Br,–,6.71 µM (active)

# Read-out: Plasminogen activator inhibitor-1 (PAI1), SERPINE1 (gene 5054)
# Assay: BSK_BE3C_PAI1: BioMAP Diversity Plus: BE3C Assay for Plasminogen activator inhibitor-1 (PAI1) Biomarker Activity (AID 2283037)
# Conditions: primary human bronchial epithelial cells; actives raise or lower the signal
# How it was run: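 ELISA read-out of PAI-1 from human bronchial epithelial primary cells, 24 h post-dosing; bidirectional curve fit vs DMSO baseline, gain or loss of signal scored.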
SMILES,outcome,AC50
CCCCC(CC)COC(=O)CCCCC(=O)OCC(CC)CCCC (stereo unspecified),inactive,–
Nc1cccc2c(N)cccc12,inactive,–
CCCCC(CC)COC(=O)CCCCC(=O)OCc1ccccc1 (stereo unspecified),inactive,–
Oc1cc2ccccc2c2ccccc12,–,24.9 µM (active)
CC(O)CO (stereo unspecified),inactive,–
CN1CCN(c2ccccc2/C=C2\SCCN(c3ccc(Cl)c(Cl)c3)C2=O)CC1,–,33.3 µM (active)
O=c1c(-c2ccc(O)cc2)coc2cc(O)ccc12,inactive,–
Cc1oc(-c2ccccc2)nc1CCOc1ccc(C[C@H](Nc2ccccc2C(=O)c2ccccc2)C(=O)O)cc1,–,5.29 µM (active)
CCC(=C(c1ccc(O)cc1)c1ccc(OCCN(C)C)cc1)c1ccccc1,–,12 µM (active)
c1ccc2cc3c(ccc4ccccc43)cc2c1,–,3.97 µM (active)
O=[N+]([O-])c1ccc(O)cc1,inactive,–
O=C(O)c1ccccc1C(c1ccc(O)cc1)c1ccc(O)cc1,–,33.4 µM (active)
CCCCCCCCCCCCc1ccccc1S(=O)(=O)O,–,8.94 µM (active)
NC(=O)N1C(=O)C(C(=O)c2cc(Cl)cs2)c2cc(F)c(Cl)cc21 (stereo unspecified),–,3.15 µM (active)
CC1=C(/C=C/C(C)=C/C=C/C(C)=C/C(=O)O)C(C)(C)CCC1,inactive,–
CC[C@H](c1ccc(O)cc1)[C@@H](CC)c1ccc(O)cc1,–,22.9 µM (active)
CC(C)(C)CC(C)(C)c1ccc(O)c(-n2nc3ccccc3n2)c1,inactive,–

SMILES,outcome,AC50
CCCCCCCCOC(=O)CCCCCCCCC(=O)OCCCCCCCC,inactive,–
CCc1nn(C2CCCCC2)c2cc(C3(C#N)CCC(C(=O)O)CC3)ccc12 (stereo unspecified),–,4.33 µM (active)
CN1CCC[C@H]1c1cccnc1,inactive,–
CCCCCCCCCCCCN1CCCC1=O,–,31.8 µM (active)
C#C[C@]1(O)CC[C@H]2[C@@H]3CCC4=CC(=O)CC[C@@H]4[C@H]3CC[C@@]21C,inactive,–
CC#C[C@]1(O)CC[C@H]2[C@@H]3CCC4=CC(=O)CCC4=C3[C@@H](c3ccc(N(C)C)cc3)C[C@@]21C,–,12.9 µM (active)
COc1ccc([N+](=O)[O-])cc1N,inactive,–
CC(=O)NC1(c2cccc(F)c2)CCN(CC[C@@]2(c3ccc(Cl)c(Cl)c3)CN(c3ccccc3)C(=O)CO2)CC1,–,16.6 µM (active)
OC1CCC(C2CCCCC2)CC1 (stereo unspecified),inactive,–
CC(C)(C)c1ccc(O)c(C(C)(C)C)c1,–,31.6 µM (active)
CC[C@H](C)[C@@H](C(=O)O)n1sc2ccccc2c1=O,inactive,–
OC1CCCCC1,inactive,–
O=C(O)Cc1cc(I)c(Oc2cc(I)c(O)c(I)c2)c(I)c1,–,4.21 µM (active)
c1ccc2c(c1)Cc1ccccc1-2,inactive,–
C=C(C)C(=O)OCCC(F)(F)C(F)(F)C(F)(F)C(F)(F)C(F)(F)C(F)(F)F,inactive,–
CCCOc1sc(C(=O)N2CCC(c3cc(CN)ccc3F)CC2)c(C)c1Br,–,9.91 µM (active)
